Assay outcomes from PubChem BioAssay.
The list is not random: actives were taken first. Their share in the collection is about 17%.
TDP1 cell noCPT: qHTS for Inhibitors of human tyrosyl-DNA phosphodiesterase 1 (TDP1): qHTS in cells in absence of CPT. DT40 Tdp1-/- hTDP1 cells, no CPT, ATP luminescence, 48 h. Potency, µM (doses to about 46.2 µM), for inactives: at the highest dose activity change, negative = growth inhibition, hits mostly inhibitors. 420,000 compounds, 15% hits; further: on the % scale 0 is the no-effect control and ±100 the full control effect; nearly all actives have a fitted effect of over 55% in size
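Compound effects on proliferation are scored in DT40 Tdp1-/-;hTDP1 cells in the absence of CPT. ATP levels (CellTiter-Glo luminescence) are recorded after a ≥48 hr, 37 °C incubation.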
TDP1 cell CPT: qHTS for Inhibitors of human tyrosyl-DNA phosphodiesterase 1 (TDP1): qHTS in cells in presence of CPT. chicken DT40 Tdp1-/-;hTDP1 cells + 20 nM CPT, ATP luminescence, 48 h. Potency, µM (top dose mostly 46.2 µM), without a hit: top-dose activity change, negative = growth inhibition, hits mostly inhibitors. 420,000 compounds, 12% hits; further: on the % scale 0 is the no-effect control and ±100 the full control effect; nearly all actives have a fitted effect of over 55% in size
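Chicken DT40 Tdp1-/- cells complemented with human TDP1, 400 cells/well, exposed to compounds plus 20 nM camptothecin for at least 48 h at 37 C; viability read as ATP content by CellTiter-Glo luminescence.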
TDP1 block: qHTS Assay for Inhibitors of Tyrosyl-DNA Phosphodiesterase (TDP1). 350,000 compounds, 0.28% hits. recombinant TDP1, AlphaScreen DNA substrate cleavage. Tyrosyl-DNA phosphodiesterase 1 (Homo sapiens), Q9NUW8. Potency, µM (titrated, usually from 130 µM), for the others: at the highest dose activity change, negative = inhibition, usual class: inhibitors; further: on the % scale 0 is the no-effect control and ±100 the full control effect; nearly all actives have a fitted effect of over 40% in size
Target sequence (Q9NUW8 whole entry, looked up): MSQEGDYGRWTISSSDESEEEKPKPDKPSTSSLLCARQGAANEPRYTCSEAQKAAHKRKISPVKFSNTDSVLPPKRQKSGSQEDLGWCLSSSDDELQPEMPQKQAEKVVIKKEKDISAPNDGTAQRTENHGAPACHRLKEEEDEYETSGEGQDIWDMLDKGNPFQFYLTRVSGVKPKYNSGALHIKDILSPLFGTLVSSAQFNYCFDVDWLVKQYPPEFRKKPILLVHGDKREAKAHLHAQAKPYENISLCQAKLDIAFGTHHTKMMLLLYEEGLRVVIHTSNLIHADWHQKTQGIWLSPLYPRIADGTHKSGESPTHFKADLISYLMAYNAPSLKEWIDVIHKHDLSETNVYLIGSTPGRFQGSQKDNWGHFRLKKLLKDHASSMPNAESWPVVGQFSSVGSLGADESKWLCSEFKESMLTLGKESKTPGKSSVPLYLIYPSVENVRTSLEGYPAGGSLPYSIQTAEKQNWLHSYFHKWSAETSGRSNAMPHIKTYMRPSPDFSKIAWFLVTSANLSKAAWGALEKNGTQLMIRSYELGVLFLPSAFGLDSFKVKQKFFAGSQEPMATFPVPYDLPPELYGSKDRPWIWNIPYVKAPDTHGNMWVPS
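Compounds were preincubated with Tdp1 (1 nM final) for 15 min at room temperature before substrate (15 nM final) started a 5 min reaction; beads (10 ug/ml final) were then added for 10 min before AlphaScreen detection.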
ClpP mod: qHTS Assay for Activators of ClpP; AID 651965, 2013; Potency, µM (series often up to 57.5 µM), for the others: at the top dose activity change, negative = active; ATP-dependent Clp protease proteolytic subunit (Bacillus subtilis (strain 168)), P80244; purified B. subtilis ClpP, FRET peptide cleavage, 20 min; 340,000 compounds, 1.9% hits; active means well fitted falling curve with a large enough effect; inconclusive means small, poorly fitted or top-dose-only effect; inactive means no such curve, though single readings can be large or run the other way; further: the source files actives as falling curves though it sought activators and does not explain the sign; nearly all actives have a fitted effect of over 65% in size
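Buffer: 100 mM Tris/HCl pH8, 100 mM KCl, 0.05% low protease BSA, 2.5% glycerol, 0.01% Tween-20. ClpP 10 microg/mL final; 20 min RT; delta FRET normalized to ADEP and DMSO controls.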
Active calls of the source: *; ? = inconclusive; · = no result shown; ! = not active in a repeat; [ ] = dose if it differs, or a comment. Unless noted, the call rests on the fitted dose curve; in most records, active means well fitted curve in the direction sought with a large enough effect; inconclusive means small, poorly fitted or top-dose-only effect, or another doubt; inactive means no such curve, though single readings can be large; an effect the other way counts as inactive or inconclusive. Potency means the concentration at half of the fitted maximal effect.

SMILES	TDP1 cell noCPT	TDP1 cell CPT	TDP1 block	ClpP mod
Cc1ccc(NC(=O)C(=O)NCC(c2cccnc2)N2CCN(Cc3ccccc3)CC2)cc1F (stereo not given)	5.8µM*	7.3µM*	5%	-9%
CCOc1ccc(NC(=O)c2cnn3c2NC(C)=C(C(=O)Nc2ccc(Cl)cc2)C3c2ccc(OC)c(OC)c2)cc1 (stereo not given)	10µM*	23µM*	0%	?
Cc1ccc(C(=O)CSc2nnc(-c3ccccc3)n2-c2ccccc2)o1	10µM*	11µM*	0%	0%
COCCNC(=S)N(C)[C@H]1C[C@H]2c3cc(-c4ccccc4)ccc3CCN2C(=O)[C@H]1[C@H](C)O	9.2µM*	?	·	-2%
CN1CCN(NC(=O)c2cc(-c3ccc(Cl)s3)nc3ccccc23)CC1	15µM*	?	8%	·
Cc1cc(C)c(S(=O)(=O)N2CCC3(CC2)OCCN3S(=O)(=O)c2cccs2)c(C)c1	23µM*	?	-2%	1%
O=C1[C@H](Cc2ccccc2)NCCCC[C@@H](c2ccc(Cl)cc2)N1Cc1ccc(Cl)cc1	?	?	·	-6%
CCn1nc(C)cc1C(=O)NC1CCCc2c1cnn2-c1cc(F)cc(F)c1 (stereo not given)	18µM*	?	2%	-1%
O=C(N/N=C/c1cccc([N+](=O)[O-])c1)c1cc2ccccc2o1	23µM*	?	-10%	·
COc1ccc(-c2oc(=O)c3cc(OC)c(OC)cc3c2C(F)(F)F)cc1	-19%	-4%	0%	0%
CCOc1ccc(-c2nnc(NC(=O)COc3ccccc3F)o2)cc1	?	-22%	·	-17%
Cc1ccc(NC(=O)Cc2ccc(Cl)c(Cl)c2)cc1S(=O)(=O)N(C)C	23µM*	?	3%	-5%
CC1(C(=O)Nc2cccc(C#N)c2)CCN1C(=O)c1ccccc1CCc1ccccc1 (stereo not given)	23µM*	?	·	-4%
CC(=O)Nc1ccc(S(=O)(=O)N(CC(=O)NCC2CCCO2)Cc2ccccc2Cl)cc1 (stereo not given)	?	-23%	·	2%
O=C(N/N=C/c1ccc[nH]1)c1sc2ccccc2c1Cl	13µM*	13µM*	-8%	0%
c1ccc(-c2nc(NCc3cccnc3)c3ccccc3n2)cc1	-16%	1%	3%	-8%
CC(=O)Nc1ccc(NC(=O)c2c(C)nc3ccccn23)cc1	4%	-3%	4%	0%
S=C(Nc1ccccc1)Nc1ccc(OCc2ccc(Cl)cc2Cl)cc1	?	18µM*	6%	0%
Cc1ccc(/C=N\NC(=O)/C(=C\Nc2nccc(C)n2)NC(=O)c2ccccc2)cc1	-26%	-30%	2%	·
CCN(CC)S(=O)(=O)c1cccc(NC(=O)c2ccc(-n3nc(C)cc3C)cc2)c1	23µM*	?	5%	1%
CC1(C(=O)O)CCCN(C(=O)C2(c3ccc(Cl)cc3)CCCC2)C1 (stereo not given)	0%	7%	·	2%
Cn1ccnc1C(=O)c1cc(SCC(=O)NC2CC2)nc2ccccc12	5%	7%	0%	0%
COc1ccc(N2CCN(C(=O)c3cc(NC(C)=O)c4c(c3)ncn4CCc3ccccn3)CC2)cc1	-19%	4%	·	·
CCN(CC)CCn1c(=N)n(CCOc2ccccc2Cl)c2ccccc21	4.1µM*	3.7µM*	-2%	1%
COc1ccc(NC(=O)C(=O)NCCC2CCCCN2S(=O)(=O)c2cccs2)cc1 (stereo not given)	4.6µM*	3.7µM*	0%	0%
SMILES	TDP1 cell noCPT	TDP1 cell CPT	TDP1 block	ClpP mod
Clc1cccc(Cl)c1/C=N/Nc1c(Cl)cncc1Cl	3.3µM*	2.1µM*	-3%	·
CCOC(=O)C(=CNc1ccc(C(F)(F)F)cc1)C(=O)OCC	-32%	4%	-4%	-5%
COc1cc(/C=C(\C#N)c2nc3ccccc3s2)ccc1OCC(=O)Nc1ccccc1	4.6µM*	5.2µM*	0%	-3%
CC=O	·	·	4%	·
CC(C)COc1ccc(C(=O)Nc2scc(-c3ccc(Cl)cc3Cl)c2C(N)=O)cc1	9.2µM*	16µM*	-6%	?
CC(=O)Nc1ccc(S(=O)(=O)NC2=NCN(CCO)CN2)cc1	-7%	0%	6%	0%
COc1ccc2c(c1)CCc1c(C(=O)Nc3ccc(C#N)cc3)noc1-2	-14%	-6%	7%	-1%
C=CCN(c1ccccc1)S(=O)(=O)c1cccc(C(=O)N(CC)CC(=O)Nc2c(F)cccc2F)c1	15µM*	23µM*	4%	-2%
Cc1cnc(SCCN2CCOCC2)nc1C1CCCN(C(=O)c2cccc3c(C)c(C)[nH]c23)C1 (stereo not given)	16µM*	0%[9.04 µM]	·	·
COc1ccccc1C(=O)Nc1cccc(N2CCC(NCc3cnn(-c4ccccc4)n3)CC2)c1	?	-9%[9.04 µM]	·	·
C=CCn1cccc(/C=C/C(=O)c2ccc(C(C)(C)C)cc2)c1=S	7.3µM*	7.3µM*	8%	-2%
CN(C(=O)c1cccc(NC(=O)Cc2ccc(NC(=O)C3CCN(C(=O)CCc4ccccc4)CC3)cc2)c1)C1CC1	10µM*	16µM*	·	0%
COc1ccc(CNC(=O)c2cn(Cc3ccccc3OC)c(=O)s2)cc1	-24%	-30%	·	-4%
O=[N+]([O-])c1ccc(N2CCN(c3ccccc3O)CC2)c(Cl)c1	23µM*	21µM*	0%	1%
CN(C)C(=O)c1ccc(-c2nc(Nc3ccccc3)c3ccccc3n2)cc1	16µM*	?	·	·
O=C(/C=C/c1ccc(Cl)cc1)N1CCN(c2c(Cl)cccc2[N+](=O)[O-])CC1	15µM*	?	6%	-2%
COc1ccc(NCC(=O)Nc2ccc(Cl)cc2C)c(OC)c1	29µM*	?	8%	-3%
O=C(C1=C[C@H](c2ccccc2)C[C@H](OCc2ccc(CO)cc2)O1)N1CCN(Cc2ccc3c(c2)OCO3)CC1	21µM*	?	4%	0%
CN1CCN(c2ccc(S(=O)(=O)N3CCCCC3)cc2NC(=O)c2cccc([N+](=O)[O-])c2)CC1	-21%	-23%	0%	0%
Cc1cccc(NC(=S)N/N=C/c2cccc(O)c2)c1C	2.6µM*	2.6µM*	·	-5%
